High-throughput results from PubChem BioAssay.
A549 tox = Nrf2 qHTS screen for inhibitors: counterscreen for cytotoxicity. A549 ARE-Fluc cells, CellTiter-Fluor viability, 18-24 h. Potency, µM (top dose mostly 46 µM), without a hit: at the top dose activity change, negative = cytotoxicity, most hits filed as inhibitors. actives 0.16% (n = 390,000); further: on the % scale 0 is the no-effect control and ±100 the full control effect
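A549 ARE-Fluc cells in 5% FBS OPTI-MEM, 5000 cells/well, rested 2 h then exposed to compounds in concentration-response for 18-24 h at 37 °C. Viability by CellTiter-Fluor fluorescence (Ex 405/Em 525) after 30 min; luciferase luminescence (BugLite, 15 min, RT) read afterwards.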
Nrf2 ARE act = qHTS of Nrf2 Activators; AID 624171, 2012; actives 0.31% (n = 410,000); Potency, µM (doses to about 46.1 µM), inactives show at the highest dose activation, most hits filed as activators; AREc32 ARE-luciferase reporter (MCF7-derived line), luminescence, 24 h; further: % of control where 0% means no effect; nearly all actives have a fitted effect of over 65% in size
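Reporter line AREc32 (ARE-Fluc), seeded overnight in OPTI-MEM with 5% FBS; compound pin-transferred, 24 hr at 37 deg C, 5% CO2; luminescent read-out.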
Rango dissoc inh = qHTS Assay for Inhibitors of RanGTP induced Rango (Ran-regulated importin-beta cargo) - Importin beta complex dissociation | AID 540253, 2011 | actives 0.071% (n = 340,000) | Biochemical FRET Rango-importin beta, RanGTP-induced dissociation | Snurportin-1 (Homo sapiens) + GTP-binding nuclear protein Ran (Homo sapiens) + Importin … | Potency, µM (doses to about 46.1 µM), for inactives: top-dose activity change, negative = inhibition; calls by dose curve; further: % of control where 0% means no effect; nearly all actives have a fitted effect of over 45% in size
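Two FRET readings bracket the reaction: one 5 min after compound meets Rango–importin beta, another 45 min after RanGTP-RCC1 (0.6 uM Ran, 0.2 uM RCC1, 2 mM GTP) is added. Only the second defines inhibition.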
Rango complex inh = qHTS Assay for Inhibitors of Rango (Ran-regulated importin-beta cargo) - Importin beta complex formation. Importin subunit beta-1 (Homo sapiens), Q14974. Rango CFP/YFP FRET sensor + importin beta, 45 min. Potency, µM (doses to about 92.2 µM), inactives show at the top dose inhibition of complex formation. actives 0.031% (n = 340,000). AID 540263, 2011; calls by dose curve;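 further: 0% = DMSO wells and 100% = buffer wells lacking importin beta; nearly all actives have a fitted effect of over 15% in size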
Target sequence (Q14974 whole entry, looked up): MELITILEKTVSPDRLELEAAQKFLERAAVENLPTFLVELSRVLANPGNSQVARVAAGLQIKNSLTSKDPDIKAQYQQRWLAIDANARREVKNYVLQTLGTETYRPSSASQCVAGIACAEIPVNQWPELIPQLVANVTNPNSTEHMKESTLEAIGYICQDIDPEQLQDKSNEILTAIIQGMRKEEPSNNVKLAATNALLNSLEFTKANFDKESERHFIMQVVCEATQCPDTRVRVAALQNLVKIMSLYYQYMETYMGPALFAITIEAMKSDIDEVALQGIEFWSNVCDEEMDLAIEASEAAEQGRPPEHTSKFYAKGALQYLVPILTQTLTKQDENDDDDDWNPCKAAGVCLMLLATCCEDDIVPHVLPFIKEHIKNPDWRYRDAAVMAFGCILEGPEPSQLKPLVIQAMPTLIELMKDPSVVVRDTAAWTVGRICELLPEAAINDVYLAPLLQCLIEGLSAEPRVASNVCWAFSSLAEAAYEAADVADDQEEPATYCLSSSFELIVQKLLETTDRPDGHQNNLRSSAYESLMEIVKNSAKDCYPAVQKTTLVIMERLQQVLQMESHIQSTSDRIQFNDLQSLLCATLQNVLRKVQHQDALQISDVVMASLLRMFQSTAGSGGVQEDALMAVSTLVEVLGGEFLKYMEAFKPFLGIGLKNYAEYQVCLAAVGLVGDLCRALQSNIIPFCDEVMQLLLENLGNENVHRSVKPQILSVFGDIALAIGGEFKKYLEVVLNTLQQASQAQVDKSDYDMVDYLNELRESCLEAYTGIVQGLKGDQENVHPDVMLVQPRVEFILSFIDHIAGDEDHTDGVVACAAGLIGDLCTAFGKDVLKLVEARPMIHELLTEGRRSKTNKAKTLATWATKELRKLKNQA
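Inhibition scored from the CFP 486 nm/YFP 530 nm FRET ratio 45 min after adding 0.125 microM importin beta to 50 nM Rango biosensor preincubated 5 min with compound (room temperature, PBS with DTT, Tween-20, BSA). No-importin wells as positive control.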
Nrf2 inh = Nrf2 qHTS screen for inhibitors; actives 2.1% (n = 360,000); A549 ARE-Fluc reporter, luciferase luminescence, 18-24 h; Potency, µM (top dose mostly 46 µM), without a hit: top-dose activity change, negative = inhibition, most hits filed as inhibitors; AID 504444, 2011; further: on the % scale 0 is the no-effect control and ±100 the full control effect; nearly all actives have a fitted effect of over 60% in size
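Quantitative HTS in A549 cells stably bearing an antioxidant response element-firefly luciferase construct. Inhibition of Nrf2-driven transcription was scored by luminescence after 18-24 h of compound exposure at 37 °C.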
Numbers without * were called inactive. Hits are enriched below; roughly 2.3% of the tested compounds scored in any of these assays. Unless noted, the call rests on the fitted dose curve; in most records, active means well fitted curve in the direction sought with a large enough effect; inconclusive means small, poorly fitted or top-dose-only effect, or another doubt; inactive means no such curve, though single readings can be large; an effect the other way counts as inactive or inconclusive. Potency means the concentration at half of the fitted maximal effect.

What do the screens show for `COc1ccc(OC)c(-c2nnc(-c3ccc(C)o3)o2)c1`?
A549 tox: 1%; Nrf2 ARE act: 11µM*; Rango dissoc inh: -17%; Rango complex inh: -3%; Nrf2 inh: inconclusive

What do the screens show for `OCCN=c1cc(-c2ccccc2)oc2ccc(Cl)cc12`?
A549 tox: -10%; Nrf2 ARE act: inconclusive; Rango dissoc inh: -7%; Rango complex inh: 1%; Nrf2 inh: -29%

Results for Cc1ccc(-n2nc3c([n+]2[O-])CCc2c-3no[n+]2[O-])cc1 ?
A549 tox: inconclusive; Nrf2 ARE act: 2.2µM*; Rango dissoc inh: 0%; Rango complex inh: -2%; Nrf2 inh: -29%

What do the screens show for `Cn1c(=O)c2c(nc(NCc3ccccc3)n2Cc2ccc(Cl)c(Cl)c2)n(C)c1=O`?
A549 tox: inconclusive; Nrf2 ARE act: 0%; Nrf2 inh: inconclusive

What do the screens show for `CSc1ccc(C(=O)C2CCCN(S(=O)(=O)c3c(C)noc3C)C2)cc1` (centres undefined)?
A549 tox: 0%; Nrf2 ARE act: 1%; Rango dissoc inh: -1%; Rango complex inh: -2%; Nrf2 inh: 13µM*

What do the screens show for `CS(=O)(=O)N1CCC(C(=O)NCc2ccc(Cl)cc2)CC1`?
A549 tox: 8%; Nrf2 ARE act: 0%; Rango dissoc inh: 8%; Rango complex inh: -4%; Nrf2 inh: 5%

What do the screens show for `O=C(/C=C/c1ccc([N+](=O)[O-])cc1)Nc1cccc(S(=O)(=O)NC2=NCCCCC2)c1`?
A549 tox: -19%; Nrf2 ARE act: 4%; Rango dissoc inh: -4%; Rango complex inh: -3%; Nrf2 inh: 18µM*

How did O=C(COC(=O)c1cc(S(=O)(=O)N2CCCC2)ccc1O)Nc1ccc(SC(F)F)cc1 do in these assays?
A549 tox: -13%; Nrf2 ARE act: 0%; Rango dissoc inh: -6%; Rango complex inh: -1%; Nrf2 inh: -30%

Results for CCc1nn2c(=O)cc(COC(=O)c3cccc(NC(=O)c4cccs4)c3)nc2s1 ?
A549 tox: -14%; Nrf2 ARE act: 4%

What do the screens show for `Cc1ccc(N(CC(O)Cn2c3ccccc3c3ccccc32)S(=O)(=O)c2ccc(F)cc2)cc1` (centres undefined)?
A549 tox: inconclusive; Nrf2 ARE act: 0%; Nrf2 inh: inconclusive

What do the screens show for `COc1ccc(CN2C(=O)c3ccccc3NC2c2ccc(OC)c(COc3ccc(NC(C)=O)cc3)c2)cc1` (centres undefined)?
A549 tox: 9%; Nrf2 inh: -17%

Results for O=c1oc2ccccc2cc1-c1nc(-c2cccs2)cs1 ?
A549 tox: 22%; Nrf2 ARE act: 2.5µM*; Rango dissoc inh: inconclusive; Rango complex inh: inconclusive

What do the screens show for `CCn1cc(-c2cc(C(=O)O)c3ccccc3n2)c(C)n1`?
A549 tox: -3%; Nrf2 ARE act: 0%; Rango dissoc inh: -6%; Rango complex inh: 0%; Nrf2 inh: inconclusive

How did c1ccc(-c2nnc(N3CCN(c4ccccn4)CC3)c3ccccc23)cc1 do in these assays?
A549 tox: inconclusive; Nrf2 ARE act: -2%; Rango dissoc inh: 0%; Rango complex inh: 0%; Nrf2 inh: 18µM*

Results for CC(C)NC(=O)C1CCN(C(=O)c2cc3sccc3n2Cc2ccc(F)cc2)CC1 ?
A549 tox: inconclusive; Nrf2 ARE act: 0%; Rango dissoc inh: 12%; Rango complex inh: -1%; Nrf2 inh: 15µM*

Results for CN(Cc1ccccc1)C(=O)c1ccc(NC(=O)Cc2cccc(NC(=O)C3CCCN(C(=O)CCc4ccccc4)C3)c2)cc1 (centres undefined) ?
A549 tox: -11%; Nrf2 ARE act: 5%; Rango dissoc inh: -14%; Rango complex inh: -2%; Nrf2 inh: 21µM*

Results for Cc1ccc(OCC(=O)Nc2ccc(S(=O)(=O)N(Cc3ccccc3)c3ccccc3)cc2)cc1 ?
A549 tox: -9%; Nrf2 ARE act: 0%; Nrf2 inh: inconclusive

How did COc1ccccc1NS(=O)(=O)c1cccc(NC(=O)c2sc3ccccc3c2Cl)c1 do in these assays?
A549 tox: -23%; Nrf2 ARE act: 0%; Rango dissoc inh: 9%; Rango complex inh: 0%; Nrf2 inh: 9.2µM*

How did Cc1ccc(C(=O)N2CCN(S(=O)(=O)c3ccc(C)c([N+](=O)[O-])c3)C2)cc1 do in these assays?
A549 tox: -7%; Nrf2 ARE act: 0%; Rango dissoc inh: -6%; Rango complex inh: 4%; Nrf2 inh: -25%

How did CC(C)(CO)NCC(=O)Nc1cc(C(F)(F)F)cc(NC(=O)CNC(C)(C)CO)c1Cl do in these assays?
A549 tox: 2%; Nrf2 ARE act: 0%; Rango dissoc inh: 5%; Rango complex inh: -2%; Nrf2 inh: 0%

Results for Cc1ccc(S(=O)(=O)N[C@@H](Cc2ccccc2)C(=O)CCl)cc1 ?
A549 tox: -10%; Nrf2 ARE act: 6%; Rango dissoc inh: 3%; Rango complex inh: 0%; Nrf2 inh: 18µM*

What do the screens show for `Cc1cc2c(s1)c1cnn(Cc3ccc(C(C)(C)C)cc3)c(=O)c1n2C`?
A549 tox: 0%; Nrf2 inh: 8%

How did O=S(=O)(c1ccc(Cl)c(NC(=S)N/N=C/c2ccc(O)cc2)c1)N1CCOCC1 do in these assays?
A549 tox: -23%; Nrf2 ARE act: -3%; Rango dissoc inh: -3%; Rango complex inh: -4%; Nrf2 inh: 16µM*

Results for O=[N+]([O-])c1ccc(NCc2ccccc2N2CCC(CO)CC2)nc1 ?
A549 tox: 6%; Nrf2 ARE act: 8%; Rango dissoc inh: 17%; Rango complex inh: -1%; Nrf2 inh: -19%

What do the screens show for `CN(C)c1nc2c(N)ncnc2n1C1OC(CO)C(O)C1O` (centres undefined)?
A549 tox: -2%; Nrf2 ARE act: 0%; Rango dissoc inh: -14%; Rango complex inh: 3%; Nrf2 inh: 14%

Results for COc1ccc(Cl)cc1NC(=S)NC(=O)c1ccco1 ?
A549 tox: 2%; Nrf2 ARE act: 10µM*; Rango dissoc inh: 14%; Rango complex inh: 0%; Nrf2 inh: 17%

What do the screens show for `COc1ccc(CN(Cc2ccccc2)C(=O)c2ccccc2O)cc1COc1ccc(NC(C)=O)cc1`?
A549 tox: -1%; Nrf2 inh: 21%

What do the screens show for `CCN1/C(=C/c2ccc3cc(C)ccc3[n+]2CC)Sc2cc(C)c(C)cc21`?
A549 tox: inconclusive; Nrf2 ARE act: -1%; Rango dissoc inh: inconclusive; Rango complex inh: inconclusive; Nrf2 inh: 1.3µM*

How did Cc1ccc(NS(=O)(=O)c2cccc(C(=O)Nc3cccnc3)c2)c(C)c1 do in these assays?
A549 tox: -9%; Nrf2 ARE act: 3%; Rango dissoc inh: -16%; Rango complex inh: 3%; Nrf2 inh: 8.2µM*
